# Results from PubChem BioAssay AID751 (NMMLSC, 2007).
# Among all 24,000 compounds or so, about 40 (0.2%) were called active. The sample holds actives, similar compounds and a random draw of the others, so the mix is not that of the screen. Values without a mark were called inactive.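 The calls were made as follows: active = inhibition of disassembly above about 33% (limit read from the data); inconclusive = likely self-fluorescent, control bead median signal at least 40; inactive = the rest.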
# System: 26S proteasome (yeast, GFP-tagged, ATP-dependent disassembly)
# Assay: inhibitors of ATP-driven 26S proteasome dissociation, primary screen, biochemical, bead-based flow cytometry, GFP-tagged proteasome (AID 751);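 also: plate controls were ATP control with full disassembly for no effect and ATP-gamma-S intact proteasomes for full effect; higher percent means more bead fluorescence retained so stronger block of disassembly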
# Settings: anti-FLAG beads, active compounds read high, concentration not given here
row,SMILES,inhibition of disassembly
1,O=C(NCC(c1cccnc1)N1CCN(c2ccccc2)CC1)Oc1ccccc1 (stereo not given),44.6% (active)
2,Cc1cccc(-n2c(C)nc3cc(C(=O)N4CCC5(CC4)OCCO5)ccc32)c1,1.69%
3,CCOC(=O)C1=C(C)OC(N)=C(C(=O)OC)C12C(=O)Nc1ccc(Br)cc12 (stereo not given),-0.24%
4,COc1ccccc1N1CCN(C(CNC(=O)Oc2ccccc2)c2cccnc2)CC1 (stereo not given),19.4%
5,CC(C)c1ccc(O)c(CN2CCN(c3ccccc3)CC2)c1,0.72%
